Among the data in PubChem BioAssay are composite z-score and z-score values, retold here.

Calls of active or inactive are those of the source.

Assay [1] is described as follows: binders of probe aFSTL3 on microarray, primary screen, stem cell growth factor project, biochemical, small-molecule microarray, fluorescence 635/667 (AID 1064).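 Note: measures binding of the biotinylated anti-FSTL3 antibody to printed compounds.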 The conditions noted are these: higher = more signal.
Assay [2] can be described thus: binders from COS7 lysate, DM2A8 probe, primary screen, torsin A project, cell lysate, small-molecule microarray, fluorescence 635/667 (AID 1065). The conditions noted are these: higher = more signal, COS7 lysate expressing mutant human TOR1A.
Assay [3] can be described thus: binders of probe aFGF2 on microarray, primary screen, stem cell growth factor project, biochemical, small-molecule microarray, fluorescence 635/667 (AID 1067).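 Note: measures binding of biotinylated aFGF2 protein to printed compounds on slides; z-score merges feature fluorescence and signal-to-noise across triplicate slides.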 To be noted: higher = more signal.
Assay [4] can be described thus: binders of probe aFGF10 on microarray, primary screen, stem cell growth factor project, biochemical, small-molecule microarray, fluorescence 635/667 (AID 1071).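 Note: score merges 667 nm spot intensity and signal to noise from triplicate slides.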 The conditions noted are these: higher = more signal.
Assay [5] addresses Neurogenic locus notch homolog protein 2 (Homo sapiens) (UniProt Q04721). As to the kind of experiment: Notch2 binders on small-molecule microarrays, primary screen, biochemical, small-molecule microarray, 635 nm fluorescence, stem cell growth factors (AID 1073). The conditions noted are these: Notch2 binding, higher = more signal.
The target of assay [6] is Pro-neuregulin-1, membrane-bound isoform (Homo sapiens) (UniProt Q02297). Kind of assay: NRG1 binders on small-molecule microarrays, primary screen, psychiatric disease protein project, biochemical, small-molecule microarray, fluorescence 635/667 (AID 1075).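 Note: score combines 667 nm spot fluorescence with signal to noise.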 The conditions noted are these: NRG1 binding, 635 nm fluorescence, higher = more signal.
Pro-neuregulin-1, membrane-bound isoform (Homo sapiens), sequence (Q02297 whole entry, looked up, the tested form may be a part, canonical isoform): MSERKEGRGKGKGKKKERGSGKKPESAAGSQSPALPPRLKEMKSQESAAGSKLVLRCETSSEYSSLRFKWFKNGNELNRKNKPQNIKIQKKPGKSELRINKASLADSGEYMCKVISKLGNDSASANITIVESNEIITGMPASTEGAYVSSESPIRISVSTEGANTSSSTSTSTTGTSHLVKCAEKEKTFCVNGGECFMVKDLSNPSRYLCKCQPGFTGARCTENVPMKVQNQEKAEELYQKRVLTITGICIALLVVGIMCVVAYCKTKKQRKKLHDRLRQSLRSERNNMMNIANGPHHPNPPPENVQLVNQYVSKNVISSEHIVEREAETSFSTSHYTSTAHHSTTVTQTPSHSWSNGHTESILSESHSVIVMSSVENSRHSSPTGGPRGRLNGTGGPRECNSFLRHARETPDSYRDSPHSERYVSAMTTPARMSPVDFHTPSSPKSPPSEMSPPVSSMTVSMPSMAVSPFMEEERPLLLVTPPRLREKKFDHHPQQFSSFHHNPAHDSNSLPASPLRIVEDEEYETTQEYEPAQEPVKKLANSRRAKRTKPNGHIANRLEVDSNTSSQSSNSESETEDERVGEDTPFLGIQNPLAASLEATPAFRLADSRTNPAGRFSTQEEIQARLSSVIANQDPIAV
In assay [7] the test system is Neuregulin-1 EGF-like domain. As to the kind of experiment: binders of neuregulin-1 EGF-like domain, primary screen, biochemical, small-molecule microarray, 635 nm fluorescence (AID 1081).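 Note: binding of the protein to compounds printed on small-molecule microarray slides.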 The conditions noted are these: small-molecule microarray binding, higher = more signal.
Assay [8] can be described thus: FRG1 promoter luciferase signal modulators, primary screen, FRG1 inhibition for FSHD, cell-based, C2C12 myotubes, firefly/Renilla luciferase, luminescence (AID 1084). The conditions noted are these: higher = more signal, called active from +8 up or from −8 down.
A short description of assay [9]: binders of probe aFST on microarray, primary screen, stem cell growth factor project, biochemical, small-molecule microarray, fluorescence 635/667 (AID 1086).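 Note: score merges 667 nm fluorescence with signal-to-noise of each printed compound spot.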 The conditions noted are these: higher = more signal.
The nature of assay [10]: binders of probe aHhip on microarray, primary screen, stem cell growth factor project, biochemical, small-molecule microarray, fluorescence 635/667 (AID 1087).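 Note: score merges spot fluorescence at 667nm with spot signal to noise ratio.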 To be noted: higher = more signal.
Assay [11] relates to PRMT1 (protein arginine N-methyltransferase 1). As to the kind of experiment: PRMT1 binders on small-molecule microarrays, primary screen, biochemical, small-molecule microarray, 635 nm fluorescence (AID 1088).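 Note: binding of Prmt1 protein to compounds spotted on small-molecule microarray slides.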 To be noted: small-molecule microarray binding, higher = more signal.
Assay [12] is described as follows: yeast growth modulation, basal conditions, primary screen, YJM789 clinical isolate, OD600, 24 h (AID 1089).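 Note: growth of clinical yeast isolate S. cerevisiae YJM 789 seeded 1000 cells per well; test concentration not given here.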 To be noted: S. cerevisiae YJM789 growth, higher = more signal, called active from +8 up or from −8 down.
Assay [13] in a line: fission yeast growth modulation, primary screen, strain 972, OD600, 24 h, no modulator (AID 1090).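 Note: basal condition with compound alone and no growth modifier present; test concentration not given here.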 To be noted: S. pombe 972 growth, higher = more signal, called active from +8 up or from −8 down.
The nature of assay [14]: S. cerevisiae growth modulation with rapamycin, primary screen, strain BY4716, OD600, 96 h (AID 1091). Note: test concentration not given here. The conditions noted are these: higher = more signal, called active from +8 up or from −8 down.
The target of assay [15] is Torsin-1A-interacting protein 2 (Homo sapiens) (UniProt Q8NFQ8). As to the kind of experiment: LULL1 binders on small-molecule microarray, primary screen, cell lysate, human LULL1 lysate, 635/667 nm fluorescence (AID 1092).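 Note: probe is lysate of COS7 cells overexpressing human LULL1; score merges per-feature 667 nm fluorescence with signal-to-noise.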 To be noted: hLULL1 lysate binding, 635 nm fluorescence, higher = more signal.
Torsin-1A-interacting protein 2 (Homo sapiens), sequence (Q8NFQ8 whole entry, looked up): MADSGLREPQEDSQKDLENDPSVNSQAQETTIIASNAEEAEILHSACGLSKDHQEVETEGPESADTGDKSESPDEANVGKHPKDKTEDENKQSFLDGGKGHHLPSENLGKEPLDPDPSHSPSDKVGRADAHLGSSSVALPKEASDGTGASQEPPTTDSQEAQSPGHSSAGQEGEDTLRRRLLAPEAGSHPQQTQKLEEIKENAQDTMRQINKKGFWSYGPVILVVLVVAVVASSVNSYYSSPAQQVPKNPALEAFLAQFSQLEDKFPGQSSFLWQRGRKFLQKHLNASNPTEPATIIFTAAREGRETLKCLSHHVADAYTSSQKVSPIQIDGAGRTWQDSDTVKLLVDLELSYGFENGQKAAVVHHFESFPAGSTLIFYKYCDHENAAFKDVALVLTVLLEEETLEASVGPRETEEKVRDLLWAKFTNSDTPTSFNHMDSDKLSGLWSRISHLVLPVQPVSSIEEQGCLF
Assay [16] in a line: E. coli growth modulation, two-sided OD650, primary screen, E. coli filamentation project, strain DRC41, 24 h (AID 1093).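 Note: MC1000 strain lacking acrAB efflux and sulA so SOS filamentation is blocked; test concentration not given here.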 To be noted: OD650, 24 h, higher = more signal, called active from +8 up or from −8 down.
The nature of assay [17]: small-molecule microarray binders of probe aLefty2, primary screen, biochemical, biotinylated probe, 635/667 nm fluorescence (AID 1094).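 Note: score merges spot fluorescence near 667 nm with spot signal-to-noise ratio.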 The conditions noted are these: higher = more signal.
Assay [18] deals with Noggin (protein binding on small-molecule microarray). As to the kind of experiment: Noggin binders on small-molecule microarray, primary screen, biochemical, 635/667 nm fluorescence (AID 1095).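 Note: score merges 667 nm feature fluorescence with signal to noise over triplicate slides.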 To be noted: 635 nm fluorescence, higher = more signal.
The target of assay [19] is Neurogenic locus notch homolog protein 3 (Homo sapiens) (UniProt Q9UM47). As to the kind of experiment: NOTCH3 binders on small-molecule microarray, primary screen, biochemical, 635/667 nm fluorescence (AID 1096). The conditions noted are these: NOTCH3 binding, 635 nm fluorescence, higher = more signal.
Neurogenic locus notch homolog protein 3 (Homo sapiens), sequence (Q9UM47 whole entry, looked up): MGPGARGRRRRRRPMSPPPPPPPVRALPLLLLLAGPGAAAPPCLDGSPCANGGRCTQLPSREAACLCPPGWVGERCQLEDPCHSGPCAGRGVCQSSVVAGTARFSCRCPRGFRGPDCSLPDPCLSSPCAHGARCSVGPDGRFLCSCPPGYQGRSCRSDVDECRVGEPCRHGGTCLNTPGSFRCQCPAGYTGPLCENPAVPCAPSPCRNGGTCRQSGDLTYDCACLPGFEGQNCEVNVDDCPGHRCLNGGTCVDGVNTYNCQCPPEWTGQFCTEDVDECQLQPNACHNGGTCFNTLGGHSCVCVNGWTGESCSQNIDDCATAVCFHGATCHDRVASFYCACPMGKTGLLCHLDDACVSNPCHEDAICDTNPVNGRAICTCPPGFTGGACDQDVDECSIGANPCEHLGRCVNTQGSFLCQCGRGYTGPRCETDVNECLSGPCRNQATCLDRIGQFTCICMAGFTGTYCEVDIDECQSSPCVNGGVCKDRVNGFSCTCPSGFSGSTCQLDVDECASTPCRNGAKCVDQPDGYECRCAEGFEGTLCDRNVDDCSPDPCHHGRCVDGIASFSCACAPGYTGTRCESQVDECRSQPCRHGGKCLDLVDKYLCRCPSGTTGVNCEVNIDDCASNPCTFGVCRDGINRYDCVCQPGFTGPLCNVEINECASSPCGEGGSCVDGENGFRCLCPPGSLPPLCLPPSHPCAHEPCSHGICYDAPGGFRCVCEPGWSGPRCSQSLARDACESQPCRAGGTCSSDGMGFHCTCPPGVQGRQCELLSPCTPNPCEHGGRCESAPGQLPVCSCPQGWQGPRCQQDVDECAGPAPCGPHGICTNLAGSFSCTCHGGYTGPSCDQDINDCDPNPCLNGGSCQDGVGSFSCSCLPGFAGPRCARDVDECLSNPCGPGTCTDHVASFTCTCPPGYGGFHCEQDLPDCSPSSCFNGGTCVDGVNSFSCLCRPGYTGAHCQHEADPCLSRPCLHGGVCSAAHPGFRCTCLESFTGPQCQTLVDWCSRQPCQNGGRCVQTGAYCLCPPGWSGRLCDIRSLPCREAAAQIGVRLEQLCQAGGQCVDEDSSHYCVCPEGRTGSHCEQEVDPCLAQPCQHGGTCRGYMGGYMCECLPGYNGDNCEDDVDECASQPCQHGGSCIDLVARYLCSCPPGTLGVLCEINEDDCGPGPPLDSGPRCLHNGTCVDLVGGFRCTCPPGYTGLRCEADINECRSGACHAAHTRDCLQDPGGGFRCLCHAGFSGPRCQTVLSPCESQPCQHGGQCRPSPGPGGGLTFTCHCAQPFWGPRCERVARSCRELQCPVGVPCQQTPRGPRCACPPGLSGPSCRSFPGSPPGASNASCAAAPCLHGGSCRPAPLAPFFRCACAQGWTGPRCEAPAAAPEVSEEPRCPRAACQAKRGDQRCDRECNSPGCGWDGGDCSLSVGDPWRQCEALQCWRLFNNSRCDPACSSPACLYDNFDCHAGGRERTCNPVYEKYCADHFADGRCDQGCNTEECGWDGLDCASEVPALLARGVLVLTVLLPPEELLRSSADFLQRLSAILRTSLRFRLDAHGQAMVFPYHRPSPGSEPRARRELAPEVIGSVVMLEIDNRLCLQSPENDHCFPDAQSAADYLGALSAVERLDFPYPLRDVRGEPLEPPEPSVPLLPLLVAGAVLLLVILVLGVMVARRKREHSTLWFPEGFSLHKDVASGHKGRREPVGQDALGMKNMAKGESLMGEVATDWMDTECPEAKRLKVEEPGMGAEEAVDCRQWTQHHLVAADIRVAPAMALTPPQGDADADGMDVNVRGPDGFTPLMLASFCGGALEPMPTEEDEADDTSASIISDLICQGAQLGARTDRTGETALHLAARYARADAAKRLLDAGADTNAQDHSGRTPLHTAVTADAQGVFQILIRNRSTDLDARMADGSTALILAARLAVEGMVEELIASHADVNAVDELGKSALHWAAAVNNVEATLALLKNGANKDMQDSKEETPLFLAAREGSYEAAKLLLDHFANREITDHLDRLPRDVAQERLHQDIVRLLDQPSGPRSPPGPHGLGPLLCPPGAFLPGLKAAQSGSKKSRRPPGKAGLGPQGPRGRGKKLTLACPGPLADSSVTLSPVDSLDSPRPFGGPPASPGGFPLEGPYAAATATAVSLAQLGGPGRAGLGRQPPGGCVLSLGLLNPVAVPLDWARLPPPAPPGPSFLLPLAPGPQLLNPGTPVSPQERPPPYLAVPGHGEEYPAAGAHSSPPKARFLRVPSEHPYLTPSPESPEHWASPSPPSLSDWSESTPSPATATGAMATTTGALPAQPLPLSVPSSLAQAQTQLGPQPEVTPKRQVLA
The nature of assay [20]: small-molecule microarray binders of probe aEGFR, primary screen, biochemical, biotinylated probe, 635/667 nm fluorescence (AID 1097).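 Note: probe is a biotinylated anti-EGFR antibody binding compounds printed on slides; score combines fluorescence near 667 nm and signal to noise of each spot.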 The conditions noted are these: higher = more signal.

With `COCCCNC(=O)[C@@]1(C)c2ccccc2C(=O)N(C(C)C)[C@H]1c1ccc(CO)cc1`, the composite z-score was -0.427 in assay [1]; 0.512 in assay [2]; -0.0996 in assay [3]; -0.0442 in assay [4]; 0.552 in assay [5]; 0.302 in [6]. For the same compound, the composite z-score in assay [7] was 1.48; in assay [9] it was 0.114; in [10] it was 0.0201; in assay [11], 1.53; in assay [15], 1.6; in [17], -0.136. Besides, the results for the composite z-score in assay [18], in assay [19] and in assay [20] were 0.571, 0.473 and 0.0004, respectively. Besides, the z-score in [8] was 0.214 (inactive); in [12], 0.564 (inactive); in assay [13] it was -0.162 (inactive); in [14], 0.642 (inactive); in assay [16] it was -0.636 (inactive).
Turning to `[N-]=[N+]=NCc1ccccc1[C@@H]1OC(c2ccc(OCCCO)cc2)=N[C@]1(Cc1ccccc1)C(N)=O`, the composite z-score in assay [1] was 0.0286; in assay [2], -0.187; in [3], 0.0062; in assay [4], 0.98; in [5] it was 1.6; in assay [6] it was 1.99. The composite z-score in assay [7] was 1.29; in assay [9], 1.35; in [10], -0.249; in assay [11] it was 1.48; in assay [15], 3.36; in assay [17], 0.227. Besides, the composite z-score in [18] amounted to 0.683; in assay [19] it was 1.06; in [20], 0.154. The z-score in assay [8] was 2.02 (inactive); in [12] it was -0.368 (inactive); in [13], -2.27 (inactive); in assay [14], -0.784 (inactive); in assay [16], 0.455 (inactive).
`[N-]=[N+]=Nc1ccccc1[C@H]1OC(c2ccc(OCCCO)cc2)=N[C@@]1(CCS(=O)(=O)c1ccccc1)C(=O)NCC(O)CO` (stereo not given in full): the composite z-score in assay [1] turned out to be 0.408; in assay [2], 0.652; in [3], 0.0367; in assay [4], 0.543; in [5], 1.35; in assay [6] it was 1.75. In addition, the composite z-score was 1.3 in assay [7]; 1.1 in assay [9]; -0.283 in assay [10]; 0.976 in [11]; 3.64 in assay [15]; 0.207 in assay [17]. Besides, the composite z-score is 0.108 in assay [18], 0.244 in assay [19] and -0.111 in assay [20]. For the same compound, the z-score in assay [8] is 5.85 (inactive); in [12], -0.733 (inactive); in assay [13] it was -0.213 (inactive); in assay [14], 0.803 (inactive); in assay [16], -0.168 (inactive).
`CCCC[C@H]1OB(O)C[C@H]2C1=C(COC)Cn1c(=O)n(-c3ccccc3)c(=O)n12`: the composite z-score in assay [1] was -0.516; in [2] it was 0.107; in assay [3], -0.157; in assay [4], 0.392; in assay [5], 0.325; in [6] it was -0.19. The composite z-score was 0.484 in assay [7]; 0.199 in assay [9]; -0.236 in assay [10]; 0.601 in [11]; 0.814 in assay [15]; -0.208 in assay [17]. For the same compound, the figures for the composite z-score in [18], in assay [19] and in assay [20] were 0.0562, 0.121 and -0.137, respectively. The z-score in assay [8] is 0.103 (inactive); in [12], 0.461 (inactive); in assay [13], 0.19 (inactive); in assay [14], -0.386 (inactive); in assay [16] it was 0.498 (inactive).
In the case of `C=C(C)[C@@H]1CC=C(C(O)C2C=CC3C(=O)N(c4ccccc4)C(=O)C3N2Nc2ccccc2)CC1` (stereo not given in full), the composite z-score in assay [1] amounted to 1.08; in assay [2], 0.881; in assay [3], 0.364; in [4], 0.929; in [5], 1.26; in assay [6] it was 1.57. For the same compound, the composite z-score in assay [7] came out at 1.28; in [9], 1.54; in assay [10], 1.07; in assay [11], 1.55; in assay [15] it was 3.32; in assay [17] it was 0.467. Moreover, the values for the composite z-score in assay [18], in [19] and in [20] were 0.302, 1.05 and 0.34, respectively. The z-score is -0.441 (inactive) in assay [8]; 0.0118 (inactive) in assay [12]; 0.0527 (inactive) in assay [13]; 0.0587 (inactive) in [14]; -0.784 (inactive) in assay [16].
